Active and inactive are the calls of the source. The calls were made as follows: active = hit-call score of the fitted dose curve at least 0.9, where 1 is the maximum; inactive = score below 0.9.
The compounds below were run on CFLAR gene, CFLAR (gene 8837) (assay: LTEA_HepaRG_CFLAR: Life Technologies and Expression Analysis (LTEA) Assay for CFLAR gene using HepaRG (AID 2283455)). Details: mRNA level, 48 h; actives raise or lower the signal.
Experimental: LTEA_HepaRG is a cell based, multiplexed-readout assay that uses HepaRG, a human liver cell line, with measurements taken at 48 hours after chemical dosing on a 96-well plate.LTEA_HepaRG_CFLAR is one of 102 assay component(s) measured in the LTEA HepaRG cell culture assay. It is a marker of Cell proliferation, survival, death.Data from the assay component LTEA_HepaRG_CFLAR was analyzed into 1 endpoint. This assay endpoint, LTEA_HepaRG_CFLAR, was analyzed with bidirectional fitting relative to DMSO as the negative control and baseline of activity. Using a type of inducible reporter, measures of mRNA induction for gain or loss-of-signal activity can be used to understand regulation of transcription factor activity. To generalize the intended target to other relatable targets, this assay endpoint is annotated to the cell cycle intended target family, where the subfamily is Cell proliferation, survival, death.
A total of 1060 chemcials from the ToxCast library were tested in eight-point concentration-response experiments. Cell culture and cytotoxicity assays were conducted at Thermo Fisher Scientific's Custom Services facility (Madison, WI). A single lot of human HepaRG cells (Thermo Fisher Scientific, Frederick, MD) was used for the cell culture experiments. 96-well format collagen type I coated plates of human HepaRG cells were prepared using established methods. Briefly, cryopreserved HepaRG cells were thawed, plated at a density of approximately 100,000 cells/well in HepaRG Thaw, Plate, and General Purpose media (HPRG770, Thermo Fisher Scientific), and incubated for 48 hours. 0.5% DMSO was selected as vehicle control to balance the requisite need of DMSO in HepaRG cultures to maintain differentiation (for example, baseline metabolism, proportions of hepatocytes vs. cholangiocytes), while enabling further hepatic receptor pathway activation (for example, PXR and CAR) in response to chemical exposure. 48 hours after plating, the culture medium was replaced with HepaRG Serum-Free Incudtion Media. Cells were exposed to each test chemical in duplicate and maintained in CO2 incubators for another 48 hours. Chemical plates were thawed to room temperature and 200x concentrations of treatment groups were prepared. 8-point conentration-reponse curves were made with the highest exposure at 100 uM, followed by half-log dilutions, all in 0.5% DMSO. Each test plate contained variouse controls, induction positive controls (1mM phenobarbital), cytotoxicity positive controls ([…] aflatoxin B1), vehicle controls (0.5% DMSO), and total lysis controls (0.5% DMSO). Cell morphology images were taken using an Essen IncuCyte FLR automated microscope, with six 96-well plates imaged in about 24 minutes. Images were captured and exported and JPEG files. Spent culture media was transfered to black-well plates for the LDH assay, and remaining media was sorted at -80 C for later use. Cells were treated with RLT buffer and frozen until shipped for gene expression analysis. Total RNA was isolated from the cell suspension in 75 uL of Buffer RLT (Qiagen, Germantown, MD 20874) by Quintiles/Expression Analysis (Durham, NC) using a custom isolation procedure. Total RNA from each plate well was transferred to a preamplification plate. Fluidigm's 96.96 Dynamic ArrayTM (Fluidigm, Amsterdam, the Netherlands) technology was used for gene expression analyses by quantitative reverse transcription polymerase chain reaction (qRT-PCR, performed by Quintiles/Expression Analysis, Durham, NC)89. Standard TaqManTM Assays (Applied Biosystems/ThermoFisher Scientific, Foster City, CA) were used to assess the expression of 93 genes selected based on their selectivity and sensitivity to important hepatic receptors known to be modulated by environmental chemicals; importance in human hepatocyte functionality; and hepatotoxicity. […]

Compound	AC50	outcome
CCOc1nc(C(Cl)(Cl)Cl)ns1	0.912 µM (active)	
CC(C)C1(C)N=C(c2ncccc2C(=O)O)NC1=O (stereo not given)		inactive
O=P(O)(O)CCCl		inactive
CS(=O)(=O)c1cc(C(F)(F)F)ccc1C(=O)c1cnoc1C1CC1		inactive
CN=C=S		inactive
CC1(C)CON(Cc2ccccc2Cl)C1=O		inactive
COC(=O)NC(=S)Nc1ccccc1NC(=S)NC(=O)OC		inactive
O=C1C2CC=CCC2C(=O)N1SC(Cl)(Cl)Cl (stereo not given)		inactive
CCOc1cc(C(C)(C)C)ccc1C1COC(c2c(F)cccc2F)=N1 (stereo not given)		inactive
CC(C)N1C(=O)N(c2ccccc2)CSC1=NC(C)(C)C		inactive
COC(=O)c1c(C(F)F)nc(C(F)(F)F)c(C2=NCCS2)c1CC(C)C		inactive
CC(C)=CC1C(C(=O)OCc2coc(Cc3ccccc3)c2)C1(C)C (stereo not given)		inactive
Clc1nc(Cl)nc(Nc2ccccc2Cl)n1		inactive
COCC(=O)N(c1c(C)cccc1C)C(C)C(=O)OC (stereo not given)		inactive
CCCN(CC)CC1COC2(CCC(C(C)(C)C)CC2)O1 (stereo not given)		inactive
CNC(=O)Oc1cccc2ccccc12		inactive
CC1(C)CCC(=Cc2ccc(Cl)cc2)C1(O)Cn1cncn1 (stereo not given)		inactive
CC(C)(C)C(=O)C(Oc1ccc(Cl)cc1)n1cncn1 (stereo not given)		inactive
CCSC(=O)N1CCCCCC1		inactive
CCNC(=O)NC(=O)C(C#N)=NOC		inactive

Compound	AC50	outcome
CCNP(=S)(OC)O/C(C)=C/C(=O)OC(C)C (stereo not given)		inactive
COc1cc(OC)nc(NC(=O)NS(=O)(=O)c2ncccc2OCC(F)(F)F)n1		inactive
CCOP(=S)(OCC)Oc1nc(Cl)n(C(C)C)n1		inactive
Cc1nc(N(C)C)nc(OC(=O)N(C)C)c1C		inactive
Cc1ccc(N=CN(C)C=Nc2ccc(C)cc2C)c(C)c1		inactive
CCCCC(O)(Cn1cncn1)c1ccc(Cl)cc1Cl (stereo not given)	66.5 µM (active)	
Cc1cnc(C2=NC(C)(C(C)C)C(=O)N2)c(C(=O)O)c1 (stereo not given)		inactive
Cc1cc(C)nc(Nc2ccccc2)n1		inactive
CC(C)NC(=O)N1CC(=O)N(c2cc(Cl)cc(Cl)c2)C1=O	20.2 µM (active)	
COCC(C)N(C(=O)CCl)c1c(C)csc1C (stereo not given)		inactive
COC(=O)NS(=O)(=O)c1ccc(N)cc1		inactive
CCC(C)n1c(=O)[nH]c(C)c(Br)c1=O (stereo not given)		inactive
COP(=S)(OC)SCn1nnc2ccccc2c1=O		inactive
N#Cc1c(Cl)cccc1Cl		inactive
Nc1c(Cl)c(Cl)nc(C(=O)O)c1Cl		inactive
CCOc1nc(F)cc2nc(S(=O)(=O)Nc3c(Cl)cccc3Cl)nn12		inactive
N#CN=C1SCCN1Cc1ccc(Cl)nc1		inactive
CO/N=C(/C1=NOCCO1)c1ccccc1Oc1ncnc(Oc2ccccc2Cl)c1F		inactive
C=C(C)CN(CC)c1c([N+](=O)[O-])cc(C(F)(F)F)cc1[N+](=O)[O-]		inactive
CCOP(=O)(OCC)Oc1nc(Cl)c(Cl)cc1Cl		inactive
